Assay [1] in a line: Nuclear factor erythroid 2-related factor 2/antioxidant responsive element (Nrf2/ARE) small molecule agonists: qHTS cell viability counter screen in human keratinocytes (AID 1919968; active = well fitted curve in the direction sought with a large enough effect in the repeat runs; an effect the other way counts as inactive or inconclusive; also: nearly all actives have a fitted effect of over 55% in size). The procedure, abridged: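 Parallel cytotoxicity read: KeratinoSens HaCaT cells, compound treatment 23 h, viability by CellTiter-Fluor fluorescence 1 h post-reagent.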
In general terms: Quantitative high-throughput screening tests each substance at several concentrations.

Assay [2] is described as follows: Nuclear factor erythroid 2-related factor 2/antioxidant responsive element (Nrf2/ARE) small molecule agonists: luciferase reporter gene qHTS assay in human keratinocytes (AID 1919969). Also: nearly all actives have a fitted effect of over 35% in size. On the technique in general: In a reporter assay the amount or activity of a reporter protein is the signal.
Assay [3] deals with Gonadotropin-releasing hormone receptor (Homo sapiens) (UniProt P30968). The assay can be described thus: Human gonadotropin-releasing hormone receptor (GnRHR) small molecule agonists, calcium flux assay in GnRHR-HEK293 cells (AID 1920063). Also: nearly all actives have a fitted effect of over 35% in size. In a few lines: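 Calcium flux, agonist mode, human GnRHR stably integrated in HEK293; dye 1 h at 37 C before compound; Ex/Em=480/540 kinetic read, 3 min; 15 concentrations, triplicate.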
On the technique in general: Calcium flux is commonly read through the fluorescence of an indicator in the cells.

Assay [4] has as its target KiSS-1 receptor (Homo sapiens) (UniProt Q969F8). Description: Human kisspeptin (KISS1R) small molecule agonists, calcium flux assay in KISS1R-HEK293 cells (AID 1920064; active = well fitted curve in the direction sought with a large enough effect in the repeat runs; an effect the other way counts as inactive or inconclusive). The procedure, abridged: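 Triplicate 15-concentration series were applied to dye-loaded human KISS1R HEK293 cells, and agonist-evoked calcium fluorescence was captured for 3 min.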
Assay [5] can be described thus: G protein-coupled receptor (GPCR) small molecule agonists, calcium flux assay: HEK293 wild type cell line counter screen (AID 1920065). In a few lines:
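Non-specific calcium responders were flagged by adding DMSO-dissolved compounds to dye-loaded cells and reading 480/540 nm fluorescence each second for 3 min; ATP served as positive control.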

Assay [6] can be described thus: p53 small molecule agonists, cell-based qHTS assay with human liver microsomes (AID 1963577).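 Also: p53 response element beta-lactamase reporter cells with liver microsomes plus NADPH.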 The procedure, abridged: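 Reporter activation was measured by LiveBLAzer fluorescence intensity in p53RE-bla cells, which had been exposed to compounds for 16 h at 37 C alongside 0.5 mg/mL human liver microsomes and 0.5 mg/mL NADPH (final concentrations).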
Assay [7] is described as follows: p53 small molecule agonists, cell-based qHTS assay with human liver microsomes: qHTS cell viability counter screen (AID 1963579). Also: nearly all actives have a fitted effect of over 45% in size. In a few lines:
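HLM-supplemented (0.5 mg/mL final) and NADPH-supplemented (0.5 mg/mL final) p53RE-bla cultures, 4,000 cells per well, were dosed with compounds in DMSO for 16 h at 37 C; luminescent ATP detection (CellTiter-Glo, 30 min, room temperature) quantified surviving cells.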

Assay [8] in a line: p53 small molecule agonists, cell-based qHTS assay with rat liver microsomes: qHTS cell viability counter screen (AID 1963580). Also: nearly all actives have a fitted effect of over 45% in size. In a few lines: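 After the beta-lactamase ratio was read, CellTiter-Glo was added to the same wells and luminescence measured at 30 min; cells had been treated 16 h at 37 C with compounds, rat liver microsomes and NADPH (0.5 mg/mL final each).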
Assay [9] can be described thus: p53 small molecule agonists, cell-based qHTS assay: qHTS cell viability counter screen (AID 1963581). Also: nearly all actives have a fitted effect of over 45% in size. In a few lines:
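Multiplexed with the reporter read, a CellTiter-Glo step (30 min, room temperature) gauges ATP-based viability of HCT-116 p53RE-bla cells after 16 h compound incubation at 37 C.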

Assay [10] addresses 5-hydroxytryptamine receptor 2A (Homo sapiens) (UniProt P28223). Description: 5-hydroxytryptamine receptor 2A (HTR2A) small molecule antagonists, cell-based qHTS assay (AID 1963586). Also: nearly all actives have a fitted effect of over 45% in size. In a few lines: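 CHO cells stably expressing human HTR2A were plated for 18 h at 37 C, then loaded with calcium dye for 1 h. Compounds were preincubated 5 min at room temperature before DOI (4 nM solution) was added. Kinetic fluorescence was read for 3 min.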

The target is the same in assay [11]. Description: 5-hydroxytryptamine receptor 2A (HTR2A) small molecule agonists, cell-based qHTS assay (AID 1963587). Also: nearly all actives have a fitted effect of over 30% in size. In a few lines: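 CHO cells stably expressing human HTR2A, plated 18 h, loaded with calcium dye 1 h at 37 C. Agonist mode: compounds added and intracellular calcium fluorescence recorded kinetically for 2 min at 1 sec intervals.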
Assay [12] addresses Muscarinic acetylcholine receptor M1 (Homo sapiens) (UniProt P11229). Description: Cholinergic receptor muscarinic 1 (CHRM1) small molecule antagonists, cell-based qHTS assay (AID 1963588). Also: nearly all actives have a fitted effect of over 40% in size. Also: potency is read from the fitted curve at half-maximal effect. In a few lines:
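Compounds were tested at 15 concentrations in three independent runs. Dye-loaded CHRM1-CHO cells were exposed 5 min at room temperature before stimulation by acetylcholine added at 50nM. Intracellular calcium was read kinetically on FDSS for 3 min.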

The target is the same in assay [13]. Description: Cholinergic receptor muscarinic 1 (CHRM1) small molecule agonists, cell-based qHTS assay (AID 1963589). Also: nearly all actives have a fitted effect of over 35% in size. The procedure, abridged: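 qHTS, 15-point titration, 3 independent runs: compounds pin-transferred onto dye-loaded CHRM1-CHO cells (human M1), calcium fluorescence followed every second to detect agonism.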
The nature of assay [14]: cAMP Responsive Elements (CRE) small molecule agonists, cell-based qHTS assay (AID 1963590). Also: potency is read from the fitted curve at half-maximal effect. In a few lines:
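Quantitative HTS for CRE agonists: HEK 293T CRE-bla cells, overnight plating, 3 h compound incubation at 37 C/5% CO2, then 2 h room-temperature LiveBLAzer B/G FRET substrate loading.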

A short description of assay [15]: cAMP Responsive Elements (CRE) small molecule antagonists, cell-based qHTS assay (AID 1963591; active = well fitted inhibition curve with a large enough effect in the signal ratio in the repeat runs, not every such curve was filed as active; the % refers to the signal ratio). In a few lines:
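Fluorescence intensity from cleaved LiveBLAzer B/G substrate (2 h, room temperature) quantified CRE-bla activity in HEK 293T cells exposed 3 h to compound with 0.25 uM final NKH477.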

The target of assay [16] is Beta-2 adrenergic receptor (Homo sapiens) (UniProt P07550). Description: Adrenergic beta2 receptor (ADRB2) small molecule antagonists, cell-based qHTS assay (AID 1963592). Also: series mostly up to about 92 µM; nearly all actives have a fitted effect of over 50% in size. In a few lines: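 Assay format: CHO-ADRB2 cells, 18-20hr seeding at 37C/5% CO2, then compound plus 1nM isoproterenol agonist mix for 0.5hr RT. Homogeneous time-resolved fluorescence cAMP detection after 1hr, expressed as 665/615 nm ratio.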

In assay [17] the target is D(2) dopamine receptor (Homo sapiens) (UniProt P14416). The assay can be described thus: Dopamine D2 receptor (DRD2) small molecule agonists, cell-based qHTS assay (AID 1963594). Also: nearly all actives have a fitted effect of over 35% in size. Also: potency is read from the fitted curve at half-maximal effect. In a few lines: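 HEK293 cells stably expressing human DRD2, pre-treated with PDE inhibitor Ro20-1724 (0.1 mM final) and compound 10 min at room temperature, then stimulated with NKH477 (200nM […]) for 30 min. cAMP read by HTRF (665/620 nm).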

For assay [18] the target is unchanged. The assay can be described thus: Dopamine D2 receptor (DRD2) small molecule antagonists, cell-based qHTS assay (AID 1963595; active = well fitted inhibition curve with a large enough effect in the signal ratio in the repeat runs, with a control signal flat; the % refers to the signal ratio). In a few lines: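 Cells were plated and grown for 24 h at 37 °C. Ro20-1724 (0.1 mM final) went in first, then compound for 10 min. NKH477 (200 nM) with quinpirole (12 nM) followed for 30 min at RT, then HTRF detection reagents for 1 h.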

The nature of assay [19]: p53 small molecule agonists, cell-based qHTS assay (AID 1963582; active = well fitted activation curve with a large enough effect in the signal ratio in the repeat runs, not every such curve was filed as active; the % refers to the signal ratio). The procedure, abridged:
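Beta-lactamase reporter cells (p53RE-bla) treated with compounds for 16 h at 37 C; FRET substrate, 2 h, room temperature; fluorescence intensity.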

In PubChem BioAssay (Tox21) one finds Potency and outcome data, which are given here for 7 compounds.

Molecules are shown by their SMILES. A number with no mark means an inactive call. Records with an inconclusive call do not appear. Activity calls are given as the source filed them. Unless noted, calls follow the shape of the full dose curve.

KiSS-1 receptor (Homo sapiens), sequence (Q969F8 whole entry, looked up): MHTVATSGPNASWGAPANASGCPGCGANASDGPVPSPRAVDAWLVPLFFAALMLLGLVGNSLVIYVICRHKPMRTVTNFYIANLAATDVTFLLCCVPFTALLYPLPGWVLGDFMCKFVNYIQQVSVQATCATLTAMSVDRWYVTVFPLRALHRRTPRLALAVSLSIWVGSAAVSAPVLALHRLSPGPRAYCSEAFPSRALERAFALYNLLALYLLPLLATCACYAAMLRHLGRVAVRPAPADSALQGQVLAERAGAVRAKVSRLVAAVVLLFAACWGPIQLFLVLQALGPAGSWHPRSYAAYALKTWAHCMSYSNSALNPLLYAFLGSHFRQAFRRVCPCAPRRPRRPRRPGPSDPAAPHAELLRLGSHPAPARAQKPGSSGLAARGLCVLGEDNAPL
Gonadotropin-releasing hormone receptor (Homo sapiens), sequence (P30968 whole entry, looked up): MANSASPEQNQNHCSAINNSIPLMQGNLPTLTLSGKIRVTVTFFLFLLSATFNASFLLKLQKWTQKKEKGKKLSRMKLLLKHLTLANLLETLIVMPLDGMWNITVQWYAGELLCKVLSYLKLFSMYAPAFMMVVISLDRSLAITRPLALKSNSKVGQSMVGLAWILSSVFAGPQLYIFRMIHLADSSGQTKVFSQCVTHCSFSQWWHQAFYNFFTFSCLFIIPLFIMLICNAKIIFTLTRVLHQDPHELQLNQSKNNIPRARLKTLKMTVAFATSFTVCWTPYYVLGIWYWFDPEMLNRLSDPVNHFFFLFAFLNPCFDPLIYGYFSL
Muscarinic acetylcholine receptor M1 (Homo sapiens), sequence (P11229 whole entry, looked up): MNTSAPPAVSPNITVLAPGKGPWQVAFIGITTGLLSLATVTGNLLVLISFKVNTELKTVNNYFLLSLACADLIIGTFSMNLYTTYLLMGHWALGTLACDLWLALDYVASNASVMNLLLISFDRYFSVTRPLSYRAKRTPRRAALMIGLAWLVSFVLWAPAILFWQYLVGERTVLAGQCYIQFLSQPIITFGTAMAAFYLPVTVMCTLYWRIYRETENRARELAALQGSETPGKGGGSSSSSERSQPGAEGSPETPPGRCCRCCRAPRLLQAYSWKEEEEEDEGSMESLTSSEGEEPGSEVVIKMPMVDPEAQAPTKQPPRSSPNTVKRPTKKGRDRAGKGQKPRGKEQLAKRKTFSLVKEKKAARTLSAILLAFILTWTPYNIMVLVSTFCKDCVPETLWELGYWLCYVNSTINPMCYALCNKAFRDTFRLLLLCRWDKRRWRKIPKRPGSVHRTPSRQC
Beta-2 adrenergic receptor (Homo sapiens), sequence (P07550 whole entry, looked up): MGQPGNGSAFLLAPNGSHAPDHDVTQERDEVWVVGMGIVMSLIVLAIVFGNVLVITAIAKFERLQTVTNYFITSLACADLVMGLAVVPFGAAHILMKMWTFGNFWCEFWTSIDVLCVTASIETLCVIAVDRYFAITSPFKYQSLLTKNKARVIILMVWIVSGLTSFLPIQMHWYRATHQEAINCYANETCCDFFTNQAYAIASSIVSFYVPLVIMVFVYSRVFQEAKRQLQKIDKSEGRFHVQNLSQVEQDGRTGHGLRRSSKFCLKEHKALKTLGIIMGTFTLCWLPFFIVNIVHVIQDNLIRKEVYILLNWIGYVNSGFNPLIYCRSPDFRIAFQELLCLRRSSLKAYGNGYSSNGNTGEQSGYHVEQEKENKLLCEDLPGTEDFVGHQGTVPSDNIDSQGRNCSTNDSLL
5-hydroxytryptamine receptor 2A (Homo sapiens), sequence (P28223 whole entry, looked up): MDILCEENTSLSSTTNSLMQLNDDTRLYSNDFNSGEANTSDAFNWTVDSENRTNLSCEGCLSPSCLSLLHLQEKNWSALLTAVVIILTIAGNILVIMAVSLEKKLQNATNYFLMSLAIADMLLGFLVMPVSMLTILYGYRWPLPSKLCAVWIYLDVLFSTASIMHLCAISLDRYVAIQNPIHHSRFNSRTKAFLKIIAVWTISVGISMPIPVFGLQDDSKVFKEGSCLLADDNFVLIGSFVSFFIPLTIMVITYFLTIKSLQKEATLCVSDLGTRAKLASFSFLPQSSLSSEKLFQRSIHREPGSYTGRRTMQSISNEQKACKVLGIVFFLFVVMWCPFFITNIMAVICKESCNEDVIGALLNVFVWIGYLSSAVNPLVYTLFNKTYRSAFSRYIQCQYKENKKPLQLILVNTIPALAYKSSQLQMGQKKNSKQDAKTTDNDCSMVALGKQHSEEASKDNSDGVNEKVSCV
D(2) dopamine receptor (Homo sapiens), sequence (P14416 whole entry, looked up): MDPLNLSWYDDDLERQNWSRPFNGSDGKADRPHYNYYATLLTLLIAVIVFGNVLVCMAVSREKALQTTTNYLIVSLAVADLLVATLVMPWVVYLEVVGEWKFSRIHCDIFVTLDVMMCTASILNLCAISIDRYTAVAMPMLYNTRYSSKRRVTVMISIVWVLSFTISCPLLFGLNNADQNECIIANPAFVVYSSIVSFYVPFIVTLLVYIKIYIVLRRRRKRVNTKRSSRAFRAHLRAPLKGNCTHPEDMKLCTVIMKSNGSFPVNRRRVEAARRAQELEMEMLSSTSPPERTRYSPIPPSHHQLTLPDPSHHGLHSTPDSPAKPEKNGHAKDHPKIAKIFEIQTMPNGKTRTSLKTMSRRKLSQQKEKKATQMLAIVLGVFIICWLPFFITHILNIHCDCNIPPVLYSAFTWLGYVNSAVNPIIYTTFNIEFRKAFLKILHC

With `CCN(CCC#N)c1ccc(N=Nc2ccc([N+](=O)[O-])cc2)cc1`, the Potency entry in assay [1], in [2], in [3], in assay [6], in [7] and in [8] was “inactive” throughout. Moreover, the Potency entry in assay [9], in assay [10], in assay [11], in assay [12], in [13] and in [14] was “inactive” in each case. In addition, the Potency result in [15], in [16], in assay [17] and in assay [18] was “inactive” in each case. Also, the outcome in assay [4] and in assay [5] was inactive.
On to `COc1c(N2C[C@@H]3CCCN[C@@H]3C2)c(F)cc2c(=O)c(C(=O)O)cn(C3CC3)c12`, for which the Potency entry in assay [1], in [2], in assay [3], in assay [6], in assay [7] and in assay [8] was “inactive” in each case. The Potency result in [19], in assay [10], in assay [11], in assay [13], in assay [14] and in assay [15] was “inactive” each time. Further, the Potency result in assay [18] was “inactive”. Besides, the outcome in assay [4] and in assay [5] was inactive. Further, in assay [12], the Potency was 6.5 µM (active).
With `c1ccc(CN(CC2=NCCN2)c2ccccc2)cc1`, the Potency entry in assay [1], in assay [2], in [3], in [6], in assay [7] and in assay [8] was “inactive” in each case. In addition, the Potency entry in assay [9], in [19], in assay [11], in assay [12], in assay [13] and in assay [14] was “inactive” in each case. In addition, the Potency entry in assay [15], in assay [17] and in [18] was “inactive” each time. Further, the outcome in [4] and in assay [5] was inactive.
As for `O=C1c2ccccc2S(=O)(=O)N1CCCCN1CCN(c2ncccn2)CC1`, the Potency result in assay [1], in [2], in assay [3], in assay [6], in [7] and in assay [8] was “inactive” throughout. In addition, the Potency result in [9], in assay [19], in [11], in [12], in [13] and in assay [14] was “inactive” in each case. The Potency result in [15], in [16] and in assay [18] was “inactive” in each case. Besides, the outcome in assay [4] and in assay [5] was inactive. The Potency in assay [17] is 2.76 µM (active).
For `CN1CCN(C(c2ccccc2)c2ccccc2)CC1`, the Potency result in assay [1], in assay [2], in assay [3], in assay [6], in assay [7] and in assay [8] was “inactive” throughout. For the same compound, the Potency entry in assay [9], in [19], in assay [14], in assay [15], in assay [16] and in [17] was “inactive” each time. Moreover, the Potency entry in assay [18] was “inactive”. For the same compound, the outcome in assay [4] and in assay [5] was inactive.
Turning to `Nc1nc(Cl)nc2c1ncn2[C@@H]1O[C@H](CO)[C@@H](O)[C@@H]1F`, the Potency result in assay [1], in assay [2], in assay [3], in [6], in assay [7] and in assay [8] was “inactive” in each case. The Potency entry in assay [10], in assay [11], in assay [12], in [13], in [15] and in assay [16] was “inactive” in each case. Moreover, in assay [18], the Potency entry is “inactive”. The outcome in assay [4] and in assay [5] was inactive. In addition, the Potency was 29.8 µM (active) in [14] and 0.422 µM (active) in assay [17].
Consider `CC1(C)Cc2cccc(N)c2O1`, for which the Potency entry in assay [1], in assay [2], in assay [3], in assay [6], in [7] and in assay [8] was “inactive” throughout. Moreover, the Potency entry in assay [19], in assay [10], in assay [11], in [12], in assay [13] and in assay [14] was “inactive” each time. In addition, the Potency result in [15], in [16] and in [17] was “inactive” each time. The result in assay [4] and in assay [5] was inactive.
